# Data from PubChem BioAssay AID1741 (Vanderbilt High Throughput Screening Facility, 2009).
# The whole screen tested about 1,700 compounds, of which about 150 (8.8%) were called active. Another 19% or so got no clear call; they are omitted. Not all results are given here. Unmarked numbers belong to inactive results.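 Rule for the calls: active = fluorescence change differing from the plate's solvent-only control wells at 99.7% confidence in both duplicates, whether higher or lower; inconclusive = differs from solvent controls in only one of two duplicates; inactive = the rest.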
# Target: Muscarinic acetylcholine receptor M4 (Rattus norvegicus) (UniProt P08485)
# Sequence (P08485 whole entry, looked up): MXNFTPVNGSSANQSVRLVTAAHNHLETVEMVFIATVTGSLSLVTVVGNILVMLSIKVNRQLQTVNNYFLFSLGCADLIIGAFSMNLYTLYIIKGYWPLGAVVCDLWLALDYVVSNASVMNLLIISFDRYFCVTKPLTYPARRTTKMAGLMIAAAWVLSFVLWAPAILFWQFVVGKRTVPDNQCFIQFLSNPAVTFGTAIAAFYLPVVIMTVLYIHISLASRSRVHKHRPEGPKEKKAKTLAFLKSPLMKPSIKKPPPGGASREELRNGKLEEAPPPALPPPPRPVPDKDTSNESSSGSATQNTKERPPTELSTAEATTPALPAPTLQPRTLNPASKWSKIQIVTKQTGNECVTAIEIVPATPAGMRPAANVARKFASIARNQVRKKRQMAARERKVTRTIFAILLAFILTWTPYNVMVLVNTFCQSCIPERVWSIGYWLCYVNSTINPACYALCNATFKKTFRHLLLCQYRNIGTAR
# Assay: agonist activity at rat M4 receptor, confirmation, counter-screen for M1 allosteric modulator project, cell-based, agonist mode (AID 1741)
# Details: CHO M4/Gqi5 cells, Fluo-4 calcium fluorescence, at 10 µM, actives lie on both sides
row,Structure (SMILES),fluorescence change (max-min)
1,Cc1cc(NC(=O)COc2ccc(Cl)cc2Cl)n(CCC#N)n1,-13.8
2,CN1C(=O)c2ccc(NC(=O)c3c(F)c(F)c(F)c(F)c3F)cc2C1=O,-27.8
3,COc1cccc2c(C)c(C(=O)O)[nH]c12,-9.04
4,COc1ccccc1NC1=NC(c2ccc(Cl)cc2)N=C(N)N1 (stereo unspecified),-38.9
5,O=C(Nc1cccc(-c2nnc(-c3ccccc3)o2)c1)C1CCCO1 (stereo unspecified),-67.5
6,O=C(Nc1nc(-c2ccc3c(c2)OCO3)cs1)c1ccncc1,-52
7,O=C1c2ccccc2-c2ncnc3c(N4CCOCC4)cc(N4CCOCC4)c1c23,-22.7
8,COc1cccc(-n2cc3c(c2-c2ccccc2)c(=O)n(C)c(=O)n3C)c1,-42.2
9,COc1ccc(C2C(C(=O)N3CCN(c4ccc(OC)cc4)CC3)c3ccccc3C(=O)N2C)cc1 (stereo unspecified),-57.8
10,CCOc1ccc2[nH]c(=O)c(CN(Cc3nnnn3Cc3ccccc3)CC3CCCO3)cc2c1 (stereo unspecified),-7.46
11,O=C(Cn1cc(C(=O)c2cccs2)c2ccccc21)NCc1cccs1,-25
12,c1ccc2c(c1)OCC(CNc1ncnc3nc[nH]c13)O2 (stereo unspecified),1130 (active)
13,CCOc1nc(-c2ccc(OC)cc2)ccc1-c1noc(-c2cc(OC)c(OC)c(OC)c2)n1,18.4
14,O=C(c1ccccc1)c1ccc(OC(=O)N2CCCC2)cc1,-25.9
15,O=C(O)c1ccc(COCC(F)(F)F)cc1,-14
16,Cc1nn2c(c1-c1ccccc1)N=C(c1ccco1)CC2c1ccccc1 (stereo unspecified),5.67
17,FC(F)(F)COc1nc(N2CCCCC2)nc(N2CCNCC2)n1,-26.5
18,CCOc1cc(-c2nc3cc(C)ccn3c2NCC2CCCO2)ccc1O (stereo unspecified),-60.7
19,COc1ccc2[nH]c(=O)c(CN(CC3CCCO3)C(=O)Nc3ccccc3)cc2c1 (stereo unspecified),-53.6
20,Fc1ccc2[nH]c3c(N4CCSCC4)ncnc3c2c1,-68.8
21,O=C(NCCC1=CCCCC1)C1CCN(Cc2cnn(-c3ccccc3)c2-n2cccc2)CC1,-67.1
22,O=C(Nc1cccc(NC(=O)N2CCN(c3ccccc3)CC2)c1)N1CCN(c2ccccc2)CC1,-12.4

row,Structure (SMILES),fluorescence change (max-min)
1,CC1CCCC(C)N1C(=O)CN1CCN(c2nc(-c3ccc(F)cc3)cs2)CC1 (stereo unspecified),-9.73
2,CC(=O)Nc1ccc(NC(=O)CN2CCCC(C)C2)c(Cl)c1 (stereo unspecified),-37.2
3,COc1cc(C(=O)Nc2oc(-c3ccccc3)c(-c3ccccc3)c2C#N)cc(OC)c1OC,-47.4
4,COc1ccccc1NC(=O)CSc1nnc(Cn2nnc(-c3ccccc3)n2)n1-c1ccccc1,-51.1
5,COC(=O)c1ccc(CSc2nc3ccccc3c(=O)n2-c2cccc(OC)c2)o1,-28.9
6,COc1ncnc2c1N=C1CC(C)(C)CC(N)=C1S2,136 (active)
7,Cc1ccc(S(=O)(=O)Nc2ccc3ncccc3c2)cc1,-7.21
8,COc1ccc(N(CC(=O)NC(C)(C)C)C(=O)c2ccco2)cc1,-53.4
9,Cc1nc(CNS(=O)(=O)c2ccc(Oc3ccccc3)cc2)cs1,2.92
10,Nc1ccc(SCCN2C(=O)c3ccccc3C2=O)cc1,-77.3
11,CCCN1CC=C2C(C#N)=C(N)C(C#N)(C#N)C(c3cc(OC)ccc3OC)C2C1 (stereo unspecified),84.1
12,COc1ccccc1N1CCN(C(=O)c2c(-c3c(Cl)cccc3Cl)noc2C)CC1,-27
13,CC(=O)OC(C)C[N+](C)(C)C (stereo unspecified),146 (active)
14,O=C(CSCc1cccs1)N1CCCC1,-76.4
15,Cc1cc2cc(CN(Cc3cccs3)Cc3nnnn3CC3CCCO3)c(=O)[nH]c2cc1C (stereo unspecified),-27
16,CC(NC(=O)CSc1nc2c(cc1C#N)CN(C)CC2)c1ccccc1 (stereo unspecified),-18.9
17,COc1ccc(C(C(O)C(=O)c2c[nH]c3ccccc23)N2CCN(c3ccccc3)CC2)cc1 (stereo unspecified),-6.79
18,COc1ccc(Nc2oc(-c3ccccc3Cl)nc2C#N)cc1,-74.3
19,CCOc1ccc(NC(=O)N2CC=C(n3c(=O)[nH]c4ccccc43)CC2)cc1,-26.4
20,CCOc1cc(N2CCOCC2)c(OCC)cc1NC(=O)COc1cccc2cccnc12,-39.2
21,C(=N\n1cnnc1)/c1cccnc1,-25.3
22,COCCNC(=O)C(c1ccc(C)o1)N(Cc1cccs1)C(=O)c1snc(C(N)=O)c1N (stereo unspecified),-6.44

row,Structure (SMILES),fluorescence change (max-min)
1,COc1ccc(N(C(=O)c2cccnc2)S(=O)(=O)c2ccc3c(c2)n(C)c(=O)n3C)cc1,-59.4
2,Cc1nc2ccccc2c2oc(C(=O)NCC3CCCO3)cc12 (stereo unspecified),-66.7
3,Cn1c(C(=O)NCCc2ccsc2)cc2c(=O)n(C)c3ccccc3c21,-42.5
4,COc1ccccc1N1CCN(C(=O)c2cn(-c3ccccc3)nc2-c2cccnc2)CC1,-73.3
5,CCOC(=O)C1CCCN(C(=O)c2ccc(CS(=O)(=O)c3ccc(Br)cc3)o2)C1 (stereo unspecified),-59.9
6,CCN=C1SC(CC(=O)Nc2ccc(C)cc2)C(=O)N1CC (stereo unspecified),-71.4 (active)
7,COc1ccc(NC(=O)C2CCCN(S(=O)(=O)c3cccc4cccnc34)C2)cc1OC (stereo unspecified),-56.1
8,c1n[nH]c(NCc2ccc3c(c2)OCO3)n1,-28.2
9,COc1ccc(CCNC(=O)C2CCN(c3nn4c(=O)cc(C)nc4s3)CC2)cc1OC,-40
10,CCOC(=O)c1cc2n(c1N)-c1ccccc1C2=O,2020 (active)
11,CCOc1ccc2nc(N3CCCN(C(=O)Nc4ccccc4C)CC3)c(C#N)cc2c1,246 (active)
12,O=C(CSc1nnc(-c2ccco2)n1Cc1ccccc1)NC(=O)NCc1ccco1,-23.1
13,CC(C)OCCCNc1ncnc2c1[nH]c1ccc(F)cc12,-4.51
14,O=C(NCCc1ccc2c(c1)OCCO2)c1cc2ccccc2o1,-9.99
15,CC(C)(C)c1cc(CN2CCN(CCC#N)CC2)cc(C(C)(C)C)c1O,-27.3
16,CCN(CC)c1ccc2cc(C(=O)O)c(=O)oc2c1,137
17,Cc1ccc2oc(=O)c3cnn(CC(=O)N4CCN(c5ccccn5)CC4)c3c2c1,-22
18,N#CC1=C(N)Oc2c(sc3ccccc23)C1c1ccco1 (stereo unspecified),50
19,CC(C[N+](C)(C)C)OC(N)=O (stereo unspecified),11.8
20,COc1ccc2nc(N3CCCC(O)C3)c(C#N)cc2c1 (stereo unspecified),176 (active)
21,CCn1c(NCCc2ccc(OC)c(OC)c2)nc2c1c(=O)n(C)c(=O)n2C,-47.9
22,CCCOc1ccccc1C1CC(=O)Nc2cc3c(cc21)OCO3 (stereo unspecified),-71.7
